Data: PubChem BioAssay (EPA / NIEHS)
The source made the active and inactive calls. The calls were made as follows: active = hit-call score of the fitted dose curve at least 0.9, where 1 is the maximum; inactive = score below 0.9.

Test: Tanguay_ZF_120hpf_BRN: Oregon State University Tanguay Lab 120 Hour Post-fertilization zebrafish Assay for Brain Region Malformation (AID 2284402)
Method in brief: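 Dechorionated wild-type Tropical 5D zebrafish embryos exposed statically from 6 to 120 hpf at 28C, one per well, 0.64% DMSO final. Brain malformation scored at 120 hpf by brightfield as present/absent; dead embryos not scored.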
With `O=P(O)(O)OCCC(F)(F)C(F)(F)C(F)(F)C(F)(F)C(F)(F)C(F)(F)F` the outcome was “inactive”. In the case of `NC(=O)C(F)(F)C(F)(F)C(F)(F)C(F)(F)F`, the outcome is reported as “inactive”. In the case of `FC(F)(F)C(F)(F)C(F)(F)C(F)(F)C(F)(F)CCI`, the outcome is reported as “inactive”. For `O=C(O)C(F)(F)C(F)(F)C(F)(F)C(F)(F)C(F)(F)C(F)(F)C(F)(F)C(F)(F)Cl`, the AC50 was 47.7 µM (active). With `FC(F)(F)C(F)(F)C(F)(F)C(F)(F)C(F)(F)C(F)(F)C(F)(F)C(F)(F)F` the outcome was “inactive”. In the case of `OCC(F)(F)C(F)(F)C(F)(F)C(F)F`, the outcome is reported as “inactive”. In the case of `FC(F)(F)C(F)(F)C(F)(F)C(F)(F)CCI`, the outcome is reported as “inactive”. In the case of `FC(F)(F)C(F)(F)C(F)(F)C(F)(F)C(F)(F)C(F)(F)C(F)(F)C(F)(F)CCS`, the outcome is reported as “inactive”. With `FC(F)(F)C(F)(F)C(F)(F)C(F)(F)C(F)(F)C(F)(F)CC1CO1` (centres undefined) the outcome was “inactive”. For `O=C(O)C(F)(OC(F)(F)C(F)(OC(F)(F)C(F)(OC(F)(F)C(F)(F)C(F)(F)F)C(F)(F)F)C(F)(F)F)C(F)(F)F` (centres undefined), the outcome was “inactive”. For `O=C(O)C(F)(OC(F)(F)C(F)(OC(F)(F)C(F)(F)C(F)(F)F)C(F)(F)F)C(F)(F)F` (centres undefined), the outcome was “inactive”. For `O=C(O)C(F)(F)C(F)(F)C(F)(F)C(F)(F)F`, the outcome was “inactive”. In the case of `N=C(N)C(F)(F)C(F)(F)C(F)(F)C(F)(F)C(F)(F)C(F)(F)C(F)(F)F`, the outcome is reported as “inactive”. For `CC(C)(C)C(=O)CC(=O)C(F)(F)C(F)(F)C(F)(F)F`, the outcome was “inactive”. For `C=CC(=O)OCC(F)(F)C(F)(F)C(F)(F)C(F)(F)COC(=O)C=C`, the outcome was “inactive”. For `O=C(O)C(F)(F)C(F)(F)C(F)F`, the outcome was “inactive”. In the case of `Cc1ccc(S(=O)(=O)OCC(F)(F)C(F)(F)C(F)(F)C(F)(F)C(F)(F)C(F)F)cc1`, the outcome is reported as “inactive”.

Test: Tanguay_ZF_120hpf_TCHR: Oregon State University Tanguay Lab 120 Hour Post-fertilization zebrafish Assay for Touch Responsive (AID 2284403)
Method in brief: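 Dechorionated Tropical 5D wild-type zebrafish embryos, one per well from 6 hpf, were statically exposed to 120 hpf at 28 °C (0.64% DMSO). Touch response was scored present/absent at 120 hpf and not scored in dead larvae.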
With `O=P(O)(O)OCCC(F)(F)C(F)(F)C(F)(F)C(F)(F)C(F)(F)C(F)(F)F` the outcome was “inactive”. With `NC(=O)C(F)(F)C(F)(F)C(F)(F)C(F)(F)F` the outcome was “inactive”. For `FC(F)(F)C(F)(F)C(F)(F)C(F)(F)C(F)(F)CCI`, the outcome was “inactive”. With `O=C(O)C(F)(F)C(F)(F)C(F)(F)C(F)(F)C(F)(F)C(F)(F)C(F)(F)C(F)(F)Cl` the AC50 was 37.2 µM (active). For `FC(F)(F)C(F)(F)C(F)(F)C(F)(F)C(F)(F)C(F)(F)C(F)(F)C(F)(F)F`, the outcome was “inactive”. In the case of `OCC(F)(F)C(F)(F)C(F)(F)C(F)F`, the outcome is reported as “inactive”. For `FC(F)(F)C(F)(F)C(F)(F)C(F)(F)CCI`, the outcome was “inactive”. In the case of `FC(F)(F)C(F)(F)C(F)(F)C(F)(F)C(F)(F)C(F)(F)C(F)(F)C(F)(F)CCS`, the outcome is reported as “inactive”. For `FC(F)(F)C(F)(F)C(F)(F)C(F)(F)C(F)(F)C(F)(F)CC1CO1` (centres undefined), the outcome was “inactive”. With `O=C(O)C(F)(OC(F)(F)C(F)(OC(F)(F)C(F)(OC(F)(F)C(F)(F)C(F)(F)F)C(F)(F)F)C(F)(F)F)C(F)(F)F` (centres undefined) the outcome was “inactive”. In the case of `O=C(O)C(F)(OC(F)(F)C(F)(OC(F)(F)C(F)(F)C(F)(F)F)C(F)(F)F)C(F)(F)F` (centres undefined), the outcome is reported as “inactive”. With `O=C(O)C(F)(F)C(F)(F)C(F)(F)C(F)(F)F` the outcome was “inactive”. With `N=C(N)C(F)(F)C(F)(F)C(F)(F)C(F)(F)C(F)(F)C(F)(F)C(F)(F)F` the outcome was “inactive”. With `CC(C)(C)C(=O)CC(=O)C(F)(F)C(F)(F)C(F)(F)F` the outcome was “inactive”. With `C=CC(=O)OCC(F)(F)C(F)(F)C(F)(F)C(F)(F)COC(=O)C=C` the outcome was “inactive”. In the case of `O=C(O)C(F)(F)C(F)(F)C(F)F`, the outcome is reported as “inactive”. For `Cc1ccc(S(=O)(=O)OCC(F)(F)C(F)(F)C(F)(F)C(F)(F)C(F)(F)C(F)F)cc1`, the outcome was “inactive”.
